An excerpt weighted towards active compounds, which were near 21% of everything screened.
NS1 function inh = influenza NS1 inhibition. actives 0.4% (n = 270,000). Potency, µM (series often up to 46.1 µM), inactives show at the highest dose activity, positive = more growth. AID 2326; calls by dose curve; also: potency is read from the fitted curve at half-maximal effect; actives are rising curves; nearly all actives have a fitted effect of over 50% in size
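Compounds were scored for reversing the slow growth caused by influenza A NS1 in S. cerevisiae, measured by optical density at 600 nm. Assay medium contained 2% galactose at pH 6.0; NS1-free yeast of the same strain were the positive control.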
Pf growth 96h = P. falciparum growth inhibition at 96 hours. actives 6.9% (n = 320,000). Potency, µM (series often up to 28.7 µM), for the others: at the top dose activity change, negative = inhibition, actives largely listed as inhibitors. AID 504834. P. falciparum luciferase reporter growth, 96 h; also: potency is read from the fitted curve at half-maximal effect; % is scaled to controls: 0 for no effect and ±100 for the full control effect
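Plates of compound plus infected erythrocytes (2% hematocrit, 0.05% parasitemia final) incubate 96 hours, 37 C, 5% CO2. Detection reagent added; reduced luminescence from the parasites' luciferase reporter flags inhibition.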
Sm TGR inh = S. mansoni TGR enzyme inhibition. Potency, µM (highest dose often 114 µM), without a hit: at the highest dose activity change, negative = inhibition, usual class: inhibitors. Q962Y6. purified TGR, DTNB reduction, TNB absorbance 405 nm. actives 3% (n = 360,000); also: potency is read from the fitted curve at half-maximal effect; % is scaled to controls: 0 for no effect and ±100 for the full control effect; nearly all actives have a fitted effect of over 60% in size
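Kinetic colorimetric format: TGR-catalysed, NADPH-driven DTNB reduction monitored via TNB absorbance. Enzyme dispensed at 20 nM; compound exposure 15 min at room temperature before reaction start.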
CHX counter = counter-screen hit for Shiga toxin inhibitors, cycloheximide; AID 2314; max response, %; cell reporter, cycloheximide protein synthesis inhibition counterscreen; actives 12% (n = 300,000); in the data active = max response mostly above about 13%, no sharp cut-off; inactive = mostly below about 14%; also: read at 38.3 µM for the half of the compounds with a filed dose; 0% is about no effect
Shiga toxin inh = blocks Shiga toxin action in Vero cells; actives 9.2% (n = 290,000); Vero cells, Shiga toxin protein synthesis inhibition reporter; inhibition, % at 38.7 µM; AID 2315; in the data active = inhibition mostly above about 28%, no sharp cut-off; inactive = mostly below about 43%; also: 0% is about no effect
Pf growth 48h = inhibits P. falciparum growth in the first generation, 48 h. Potency, µM (series often up to 28.7 µM), for inactives: top-dose activity change, negative = inhibition, actives largely listed as inhibitors. P. falciparum luciferase growth in erythrocytes, 48 h. actives 5.9% (n = 310,000); also: potency is read from the fitted curve at half-maximal effect; % is scaled to controls: 0 for no effect and ±100 for the full control effect
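Cell-based growth assay: transgenic P. falciparum expressing firefly luciferase, cultured in red cells within RPMI 1640 containing 0.5% w/v Albumax, 24 mM bicarbonate and gentamycin. A drop in luciferase activity indicates inhibition.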
The depositor's hits bear a star; u = inconclusive; x = no result given. Unless noted, calls follow the shape of the dose curve; as a rule, active = well fitted curve in the direction sought with a large enough effect; inconclusive = small, poorly fitted or top-dose-only effect, or another doubt; inactive = no such curve, though single readings can be large; an effect the other way counts as inactive or inconclusive.

SMILES | NS1 function inh | Pf growth 96h | Sm TGR inh | CHX counter | Shiga toxin inh | Pf growth 48h
CCCc1cc(=O)[nH]c(SCC(=O)Nc2oc(C)c3c(C)n[nH]c(=O)c23)n1 | x | 7.5% | -20.6% | x | x | 22.7%
CCOc1ccc(C(=O)Nc2ccc3nn(-c4ccc(OC)c(Cl)c4)nc3c2)cc1 | x | x | 5.2% | x | x | x
Cn1c(=S)[nH]c2c(c1=O)C(C)(C)Cc1ccccc1-2 | x | 3.29µM* | -0.7% | -6.8 | -13.9 | 47.8%
O=C(NC1CCCC1)c1ccccc1-c1nc2ccccc2[nH]1 | 7.2% | x | 1.1% | -4.3 | -7.4 | 13.2%
COc1ccccc1CNC(=O)COC(=O)c1cccc(S(=O)(=O)N2CCCCC2)c1 | -13.3% | u | 6.8% | -1.5 | 13.1 | 105.5%
O=C(COc1cccc2ccccc12)N1c2ccccc2CCc2ccccc21 | -13.0% | u | -22.2% | -2.3 | -21.2 | 10.4µM*
O=[N+]([O-])c1ccc(NCc2ccccn2)nc1 | 13.1% | 38.8% | 0.6% | 15.9* | 47.4* | 15.1%
COc1cc(/C=N/NC(=O)c2cccc([N+](=O)[O-])c2)ccc1OC(=O)c1ccco1 | x | 27.4% | 15.2% | 7.2 | 40.2* | -10.4%
Cc1cc(C)c2c(N=NN3CCCCC3)[nH]nc2n1 | -37.8% | 43.2% | -11.6% | 38.3* | 41.2* | 21.8%
O=C(NCCc1c[nH]c2ccccc12)/C(=C/c1ccco1)NC(=O)c1ccco1 | 0.6% | 0.294µM* | x | -0.8 | -6.2 | -1.5%
O=C(c1cc(-c2cccnc2)nc2ccccc12)N1CCCc2ccccc21 | -19.7% | 10.4µM* | -0.7% | -4.3 | -6.0 | u
Cc1cc(Cl)ccc1NS(=O)(=O)c1cc2[nH]c(=O)c(=O)[nH]c2cc1C | x | x | -2.2% | x | x | x
O=C(Nc1nc2ccccc2[nH]1)c1cccs1 | x | 0.465µM* | 1.3% | 37.4* | 75.0* | 373.5%
CCCOC1CCCN(C(=O)c2cc(COc3c(F)cccc3F)on2)C1 (centres undefined) | -8.4% | 164.7% | -12.4% | 46.8* | 92.8* | 34.0%
CN(C)S(=O)(=O)c1ccc(NC(=O)C2CCCN(C(=O)c3ccc(Cl)cc3)C2)cc1 (centres undefined) | -16.1% | u | 4.1% | -6.3 | -8.7 | -2.1%
CCCCC(O)(CCCC)C(=O)NN(C(=O)OCC)c1ccccc1 | 1.8% | 24.5% | -0.7% | 0.5 | 7.8 | 6.8%
COC(=O)C1=C(C)N(C)C(C)=C(C(=O)OC)C1c1ccc(Cl)cc1 | -12.4% | 10.4µM* | -7.9% | -2.1 | -11.8 | u
O=C(C1CCN(S(=O)(=O)c2ccc3c(c2)OCCO3)CC1)N1CCc2ccccc21 | -22.8% | 10.4µM* | -0.2% | 1.1 | -4.7 | u
C=CCOc1ccc(/C=N/NC(=O)CN2CCOCC2)cc1OCC | 1.2% | u | 8.8% | -2.5 | -12.8 | 1.3%
O=C(CSc1nnc(CNC(=O)c2cccc(F)c2)n1-c1ccccc1)Nc1ccccc1F | x | x | 4.7% | x | x | x
CCOc1ccc2c(c1)S/C(=C\c1cccs1)C(=O)N2 | -33.4% | 74.8% | 5.9% | 31.4* | 68.7* | 46.8%
CCOC(=O)CN(Cc1ccccc1)C(C(=O)NC1CCCCC1)c1ccc(OC)cc1 (centres undefined) | x | x | -11.2% | x | x | x
COc1ccc(/C=N/NC(=O)c2cc(C)oc2C)cc1OCc1ccccc1 | -0.7% | -15.9% | 5.4% | 12.3* | 31.6 | -15.5%
COc1cc(C2c3[nH]c4ccccc4c3C[C@H]3C(=O)N(C4CC4)CC(=O)N23)ccc1OC(C)C (some centres undefined) | -6.0% | 9.28µM* | -3.2% | -6.7 | -7.3 | 9.28µM*
CCCCNC(=S)Nc1cc([N+](=O)[O-])ccc1C | 7.7% | u | u | 1.4 | 13.3 | u
SMILES | NS1 function inh | Pf growth 96h | Sm TGR inh | CHX counter | Shiga toxin inh | Pf growth 48h
COc1ccc(S(=O)(=O)N2CCCCCC2)cc1C(=O)NCCc1ccccc1 | x | u | 4.9% | x | x | u
O=C(/C=C/c1ccc(O)c(O)c1)c1ccc(O[C@@H]2O[C@H](CO)[C@@H](O)[C@H](O)[C@H]2O)c(O)c1O | x | x | x | 15.8 | 25.3 | x
CC(CO)(CO)N=Cc1cc(I)cc(I)c1O | -53.3% | x | x | x | x | x
COc1cc(CNc2ccc3[nH]c(=O)[nH]c3c2)cc(Br)c1OCC(=O)NC(C)(C)C | 5.8% | u | 12.6µM* | 3.3 | 6.4 | x
Cc1cc(C)cc(N=C2NC(=O)/C(=C/c3cccs3)S2)c1 | 14.0% | u | -0.7% | -1.3 | 3.7 | 21.6%
O=c1c[n+](CC[n+]2cc(=O)o[nH]2)[nH]o1 | -0.3% | x | x | x | x | x
CCCNC(=O)c1nnsc1S(=O)(=O)c1ccc(Cl)cc1 | x | 6.6% | 0.316µM* | 27.0* | 29.6 | 0.2%
COC(=O)c1ccc(-n2c(CCC(=O)O)ccc2-c2ccc(C)cc2)cc1 | -2.7% | u | 28.2µM* | -4.2 | -0.8 | 10.4%
CCC(C)NC(=O)CN(c1ccc(OC)cc1)S(=O)(=O)c1ccc(NC(C)=O)cc1 (centres undefined) | 13.9% | 6.57µM* | 6.3% | -4.6 | 6.5 | u
CCOc1ccccc1C(=O)Nc1cc(-c2nc3cccnc3s2)ccc1C | x | x | -1.1% | x | x | x
COc1ccccc1CNC(=O)c1cnc(N(C)C)nc1 | x | x | -4.4% | x | x | x
O=C(CSc1nnc2ccccn12)NNC(=O)c1ccc(F)cc1 | x | 13.5% | 1.6% | 0.9 | -12.1 | 16.7%
c1ccc(N2CCN(c3nc(NCc4ccco4)c4ccccc4n3)CC2)cc1 | 4.6% | 2.33µM* | -28.1% | 9.6 | 26.5 | 2.33µM*
O=C(Nc1ccc(Cl)cc1)/C(=C/c1ccc([N+](=O)[O-])cc1)c1nc2ccccc2s1 | -4.5% | 1.47µM* | -12.7% | 55.9* | 115.2* | 2.08µM*
CCN(CC(=O)Nc1ccc(OC)cc1)C(=O)c1ccc2c(c1)NC(=O)C(C)S2 (centres undefined) | x | 18.2% | -0.7% | x | x | 0.1%
CCCN1CCC(=O)N(CCO)CC1 | 35.3% | 0.7% | 8.6% | -1.2 | -3.3 | -11.5%
O=C(CSc1nnc(-c2ccccc2O)o1)N1CCOCC1 | 12.2% | -6.1% | -7.0% | 25.6* | 85.7* | 86.1%
CN(C)c1ccc(N=Nc2ccccc2C(=O)OCC(=O)N2CCCC2)cc1 | 5.6% | 13.1µM* | -18.6% | 1.7 | 11.3 | u
O=C(NNC(=S)Nc1ccc(Cl)cc1)c1cccs1 | -3.9% | -1.3% | 0.0% | 38.3* | 99.9* | 77.9%
Cc1onc(-c2ccccc2Cl)c1C(=O)OCc1cnc(Cl)s1 | x | 0.0% | 14.6% | -2.9 | 22.4 | 0.0%
Cc1cc(C)n(CCCNC(=O)c2ccc(C)o2)n1 | x | -23.2% | -13.9% | x | x | -5.6%
CN(C)c1ccc(/C=C/C=C2/SC(=S)N(c3ccccc3)C2=O)cc1 | x | 9.4% | -33.6% | 33.1* | 88.2* | 118.5%
O=C(Nc1ccccc1C(F)(F)F)c1cc2ccccc2o1 | 11.4% | u | 1.1% | 32.2* | x | 211.9%
CCN(CC)CCn1c(=S)[nH]c2ccc(Cl)cc2c1=O | 0.6% | -0.9% | 0.3% | 7.8 | -8.7 | 11.7µM*

Screens as filed in PubChem.
